Laboratory results from PubChem BioAssay (NCATS).
Inconclusive results are not listed. Where a call stands in place of a potency, no number is given. A number with no mark means an inactive call. Activity calls are given as the source filed them. Calls follow the shape of the dose curve; as a rule, active = well fitted curve in the direction sought with a large enough effect; inconclusive = small, poorly fitted or top-dose-only effect, or another doubt; inactive = no such curve, though single readings can be large; an effect the other way counts as inactive or inconclusive.

Key:
[1] = target: Rap guanine nucleotide exchange factor 3 (Homo sapiens) (UniProt O95398); assay: Confirmatory qHTS for antagonist of cAMP-regulated guanine nucleotide exchange factor 3 (EPAC1) (AID 1645880); also: nearly all actives have a fitted effect of over 55% in size; also: potency is read from the fitted curve at half-maximal effect
How it was run: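 Nucleotide exchange uses 100 nM EPAC1, 250 nM RAP1B-BODIPY-GDP and 50 uM GDP, with compounds in a concentration-titration series. After 5 min at room temperature, fluorescence (480 nm ex/540 nm em) is read every 5 min for 30 min. Data are normalized to control ATA and DMSO.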

[2] = target: Rap guanine nucleotide exchange factor 3 (Homo sapiens) (UniProt O95398); assay: Confirmatory qHTS for agonist of cAMP-regulated guanine nucleotide exchange factor 3 (EPAC1) (AID 1645881);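 also: EPAC1 catalysed release of BODIPY-GDP from Rap1B seen as fluorescence loss; nearly all actives have a fitted effect of over 75% in size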
[3] = target: Rap guanine nucleotide exchange factor 4 (Homo sapiens) (UniProt Q8WZA2); assay: Confirmatory qHTS for agonist of cAMP-regulated guanine nucleotide exchange factor 4 (EPAC2) (AID 1645884);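 also: nucleotide exchange releases bodipy-GDP from Rap1 and this lowers its fluorescence; nearly all actives have a fitted effect of over 65% in size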
[4] = target: Rap guanine nucleotide exchange factor 4 (Homo sapiens) (UniProt Q8WZA2); assay: Confirmatory qHTS for antagonist of cAMP-regulated guanine nucleotide exchange factor 4 (EPAC2) (AID 1645885); also: nearly all actives have a fitted effect of over 25% in size; also: potency is read from the fitted curve at half-maximal effect
[5] = target: Rap guanine nucleotide exchange factor 3 (Homo sapiens) (UniProt O95398); assay: Counterscreen qHTS for antagonist of cAMP-regulated guanine nucleotide exchange factor 3 (EPAC1) (AID 1645888);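 also: fluorescence loss as bound BODIPY-GDP is released from Rap1B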
How it was run: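 Rap1B–BODIPY-GDP (250 nM) with 50 uM GDP; compounds pin-transferred to 9.74 nM–152 uM final (activator) or from 7.32 nM upwards (inhibitor). Fluorescence Ex/Em 480/540 nm read at 5 and 30 min, then after adding cAMP or buffer, at room temperature.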

Sequence of Rap guanine nucleotide exchange factor 4 (Homo sapiens) (Q8WZA2 whole entry, looked up): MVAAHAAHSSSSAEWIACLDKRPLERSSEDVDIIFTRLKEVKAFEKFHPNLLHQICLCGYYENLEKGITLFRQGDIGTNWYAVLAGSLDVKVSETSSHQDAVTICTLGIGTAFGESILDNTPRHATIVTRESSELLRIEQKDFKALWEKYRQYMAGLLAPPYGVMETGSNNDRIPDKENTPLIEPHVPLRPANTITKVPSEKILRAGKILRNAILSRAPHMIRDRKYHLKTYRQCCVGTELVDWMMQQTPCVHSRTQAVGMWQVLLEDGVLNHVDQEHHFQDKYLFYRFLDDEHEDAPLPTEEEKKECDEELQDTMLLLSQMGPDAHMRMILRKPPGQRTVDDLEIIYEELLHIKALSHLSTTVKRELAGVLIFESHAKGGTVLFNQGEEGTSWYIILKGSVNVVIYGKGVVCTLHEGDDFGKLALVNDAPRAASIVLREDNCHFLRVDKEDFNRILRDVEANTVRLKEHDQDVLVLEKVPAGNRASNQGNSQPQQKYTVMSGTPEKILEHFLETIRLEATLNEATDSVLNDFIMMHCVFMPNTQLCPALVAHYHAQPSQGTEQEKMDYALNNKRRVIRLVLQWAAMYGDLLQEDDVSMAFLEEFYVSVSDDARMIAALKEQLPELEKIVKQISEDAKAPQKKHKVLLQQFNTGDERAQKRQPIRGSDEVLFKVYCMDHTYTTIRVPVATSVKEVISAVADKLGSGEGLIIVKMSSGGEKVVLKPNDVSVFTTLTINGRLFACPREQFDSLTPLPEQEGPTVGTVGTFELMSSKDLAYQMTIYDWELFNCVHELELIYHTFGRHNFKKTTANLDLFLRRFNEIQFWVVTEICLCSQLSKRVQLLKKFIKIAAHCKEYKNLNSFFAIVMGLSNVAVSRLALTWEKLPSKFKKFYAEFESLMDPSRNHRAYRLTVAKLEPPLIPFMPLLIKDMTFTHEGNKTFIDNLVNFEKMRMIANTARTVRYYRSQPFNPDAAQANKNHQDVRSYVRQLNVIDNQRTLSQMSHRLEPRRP
Sequence of Rap guanine nucleotide exchange factor 3 (Homo sapiens) (O95398 whole entry, looked up): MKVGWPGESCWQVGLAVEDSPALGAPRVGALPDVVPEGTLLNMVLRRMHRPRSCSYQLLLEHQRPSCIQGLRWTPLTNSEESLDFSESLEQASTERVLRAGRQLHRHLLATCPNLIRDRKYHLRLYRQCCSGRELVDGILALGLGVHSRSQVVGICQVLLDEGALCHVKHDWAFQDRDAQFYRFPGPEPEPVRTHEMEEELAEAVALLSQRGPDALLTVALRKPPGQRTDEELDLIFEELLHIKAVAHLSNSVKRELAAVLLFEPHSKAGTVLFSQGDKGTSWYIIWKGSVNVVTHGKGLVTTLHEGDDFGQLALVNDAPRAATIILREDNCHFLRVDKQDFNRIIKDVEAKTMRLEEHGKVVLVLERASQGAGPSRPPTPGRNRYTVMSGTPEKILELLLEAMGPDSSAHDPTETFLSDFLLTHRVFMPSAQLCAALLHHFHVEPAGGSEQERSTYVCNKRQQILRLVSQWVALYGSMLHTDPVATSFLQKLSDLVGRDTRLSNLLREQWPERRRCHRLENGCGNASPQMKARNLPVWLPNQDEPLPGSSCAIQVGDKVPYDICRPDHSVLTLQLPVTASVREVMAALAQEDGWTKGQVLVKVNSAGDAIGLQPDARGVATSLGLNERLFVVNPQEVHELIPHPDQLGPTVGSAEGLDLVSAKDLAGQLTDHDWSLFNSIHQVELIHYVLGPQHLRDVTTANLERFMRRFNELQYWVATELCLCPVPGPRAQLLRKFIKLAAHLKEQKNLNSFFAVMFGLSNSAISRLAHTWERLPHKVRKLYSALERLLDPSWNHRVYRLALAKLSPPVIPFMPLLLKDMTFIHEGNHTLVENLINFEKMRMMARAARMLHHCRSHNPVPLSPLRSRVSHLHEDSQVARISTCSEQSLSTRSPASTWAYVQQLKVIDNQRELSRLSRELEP

Row | Structure (SMILES) | Potency [1] | Potency [2] | Potency [3] | Potency [4] | Potency [5] | activation [3] | activity change, negative = inhibition [5]
1 | CCc1ccc(S(=O)(=O)/N=C2\C=C(Nc3cccc(C(=O)O)c3)C(=O)c3ccccc32)cc1 | 37.9 µM (active) | inactive | inactive | 0.379 µM (active) | inactive |  | 
2 | CCCCCCOC(=O)C(C#N)c1nc2ccccc2nc1N1CCOCC1 (stereo not given) | 75.7 µM (active) | inactive | inactive | 75.7 µM (active) | inactive |  | 
3 | COC(=O)c1cc2oc(C)cc2n1Cc1ccccc1Cl | inactive | inactive | inactive | inactive | inactive |  | 
4 | COCCn1c(SCC(=O)Nc2ccc3c(c2)CCC3)nc2ccccc2c1=O | inactive | inactive |  | inactive |  | -0.521% [at 17.1 µM, percent relative to cAMP agonist control] | -10.3% [at 30.8 µM]
5 | N#CC(=Cc1ccc(-c2ccccc2)cc1)C(=O)c1ccccc1 | 39.8 µM (active) | inactive |  | inactive |  | 0.543% [at 17.1 µM, percent relative to cAMP agonist control] | -16.6% [at 30.8 µM]
6 | CC(=O)Nc1cccc(NC(=O)CSc2nc(=O)n(CCN3CCOCC3)c3c2CCCC3)c1 | inactive | inactive | inactive | inactive | inactive |  | 
7 | Cc1ccc(S(=O)(=O)N2[C@@H](c3ccc(Br)cc3)C(C(=O)O)=CC[C@H]2c2ccc(Cl)c(Cl)c2)cc1 | 67.5 µM (active) | inactive | inactive | 33.8 µM (active) | inactive |  | 
8 | COc1cccc(NC(=O)CCNC(=O)Cn2ccc3ccccc3c2=O)c1 | inactive | inactive | inactive | inactive | inactive |  | 
9 | CN(C(=O)c1cc(-c2ccccc2)on1)C1CCCCC1 | inactive | inactive |  | inactive |  | 6.82% [at 17.1 µM, percent relative to cAMP agonist control] | 29.1% [at 30.8 µM]
10 | COc1ccccc1C(=O)NC(=O)COC(=O)C1CC1 | inactive | inactive | inactive | inactive | inactive |  | 
11 | CCOC(=O)C1C(=O)C=C(c2ccccc2)CC1c1ccccc1 (stereo not given) | inactive | inactive |  | inactive |  | 12.3% [at 17.1 µM, percent relative to cAMP agonist control] | -11.6% [at 30.8 µM]
12 | Cc1c(Br)c(=O)oc2c(Br)c(O)c(O)cc12 | 3.16 µM (active) | inactive |  | inactive |  | 9.71% [at 17.1 µM, percent relative to cAMP agonist control] | 21.7% [at 30.8 µM]
13 | COC(=O)c1cc2oc(C)cc2n1Cc1ccc(Br)cc1F | inactive | inactive | inactive | inactive | inactive |  | 
14 | COc1cccc(C2=NN(C(=O)c3ccco3)C(O)(C(F)(F)F)C2)c1 (stereo not given) | inactive | inactive |  | inactive |  | 1.71% [at 17.1 µM, percent relative to cAMP agonist control] | -10.8% [at 30.8 µM]
15 | Cc1ncc(CO)c(/C=N/NC(=O)c2cc(Br)ccc2O)c1O | inactive | inactive |  | inactive |  | 0% [at 17.1 µM, percent relative to cAMP agonist control] | -9.07% [at 30.8 µM]
16 | COc1cc(Nc2cc(C)nc3ncnn23)cc(OC)c1 | inactive | inactive | inactive | inactive | inactive |  | 
17 | CCn1c(=O)c2sccc2n2c(CCCC(=O)N3CCN(c4cc(C)ccc4C)CC3)nnc12 | inactive | inactive | inactive | inactive | inactive |  | 
18 | COc1cccc(NC(=O)CSc2nnc3[nH]c(=O)cc(-c4ccccc4)n23)c1 | inactive | inactive | inactive | inactive | inactive |  | 
19 | O=C1CC(c2ccccc2)=C(c2ccccc2)C1 | inactive | inactive |  | inactive |  | -2.19% [at 17.1 µM, percent relative to cAMP agonist control] | 8.98% [at 30.8 µM]
20 | CC(OC(=O)Cc1c[nH]c2ccccc12)C(=O)Nc1ccccc1F (stereo not given) | inactive | inactive | inactive | inactive | inactive |  | 
21 | Cc1ccc(C)c(-n2c3nc(=O)[nH]c(=O)c-3cc3cc([N+](=O)[O-])ccc32)c1 | 47.8 µM (active) | inactive | inactive | inactive | inactive |  | 
22 | Cc1ccc(C(=O)c2cn(Cc3ccccc3)c3nc(C)ccc3c2=O)cc1 | inactive | inactive | inactive | inactive | inactive |  | 
23 | Cc1cc(C)c(NC(=O)Cn2c(=O)n(Cc3ccc(C(=O)NCc4ccco4)cc3)c(=O)c3sccc32)c(C)c1 | 75.7 µM (active) | inactive | inactive | inactive | inactive |  | 
24 | COc1ccc(C(NC(C)=O)c2cc(Cl)c3cccnc3c2O)cc1 (stereo not given) | inactive | inactive |  | inactive |  | 3.14% [at 17.1 µM, percent relative to cAMP agonist control] | -6.93% [at 30.8 µM]
25 | COc1ccc(C(=O)Nc2ccc(-c3cc4ccccc4oc3=O)c(C)c2)cc1Br | inactive | inactive | inactive | inactive | inactive |  | 
